ChEMBL document CHEMBL3988442, “University of Dundee, Small-Polar-MMV Screening Library” (2021)
Screen size: about 48,000 compounds; about 13,000 (27%) showed an effect of 50% or more. Some of the results follow.

Tested on: Wolbachia pipientis
Assay: Anti-Wolbachia Cell-Based Screen
Assay type: functional
Design: scale not given: in the data most compounds retested in dose-response had high values
Settings: 5 µM

Compound | Percent Effect [%]
O=C(NC1CC1)c1cc(NC(=O)N2CCCC2)ccc1Cl | -51.77
CC(C)c1nc2n(n1)CC(NCc1nc(-c3ccccn3)no1)CC2 (stereo unspecified) | 1.998
Cc1ccc(N2CCC(c3nccn3Cc3cscn3)CC2)nn1 | -11.8
O=C(NCCc1ccc(F)cc1)C1CN(C(=O)Cn2cncn2)C1 | 163.3
c1cc(CNc2ncc(-c3cnccn3)c(C3CC3)n2)ccn1 | 244.3
CCc1cnc(CNC(=O)N2CCCC(c3ncc[nH]3)C2)s1 (stereo unspecified) | -16.47
O=C(NCCn1ccnc1)NCC(c1ccco1)N1CCCCC1 (stereo unspecified) | -2.241
Cc1ccc(CN(CCN(C)C)Cc2nc3ccccc3[nH]2)s1 | -0.2455
CCOc1ncccc1C(=O)NC1CC(=O)N(CC(F)(F)F)C1 (stereo unspecified) | -4.406
O=C(NCCc1coc(-c2ccc(F)cc2)n1)NC1CCC(O)CC1 (stereo unspecified) | 2.186
CC(=O)NC1CCN(c2cc(-c3ccccc3)nc3c(C)c(C)nn23)C1 (stereo unspecified) | -1.812
CCC1CN(Cc2nnc(C3CC3)o2)CCC(=O)N1Cc1ccccc1 (stereo unspecified) | 1.6
O=C(c1cn(-c2cc(N3CCOCC3)ncn2)cn1)N1CCSCC1 | -13.27
COc1ccc(CN2CCC3(CC(C(=O)NCC(C)C)=NO3)C2)cc1 (stereo unspecified) | 91.98
O=C(O)C(F)(F)F.O=C(O)C(F)(F)F.c1cncc(CN2CCCn3nnc(COCC4CC4)c3C2)c1 | -24.42
CCN(CC)C(=O)CCNC(=O)Cc1nc(-c2ccco2)oc1C | 11.44
COCCNC(=O)CN1CCCC1c1c(C)nn(C)c1Cl (stereo unspecified) | 87.98
CC(C)c1cc(NC(=O)CNC2CCCN(c3cccnn3)C2)on1 (stereo unspecified) | 100.2
CCc1nc2n(n1)CCCC2NC(=O)Nc1cccc(F)c1F (stereo unspecified) | -21.46
Cc1noc(C)c1CS(=O)(=O)CC(=O)N1c2ccccc2CC1C (stereo unspecified) | 25.49
CCc1cnc(N2CCC3(CC2)CCN(c2cnn(C)c2)C3=O)nc1 | -11.71
CCn1nc(C)c(CNC(=O)NCC(C)(O)c2ccc(C)o2)c1C (stereo unspecified) | 57.07
CS(=O)(=O)C1CCN(S(=O)(=O)Cc2cccc(F)c2)CC1 | -8.016

Compound | Percent Effect [%]
Cc1ccc(C)c(-n2cc(CN3CCOCC3)c(-c3ccccc3)n2)c1 | 9.149
Cn1cc(C(=O)N2CCCC2CCc2ccccc2)cn1 (stereo unspecified) | 11.22
O=C(NCCO)Nc1cnc2cc(Cl)ccc2c1O | 99.99
CCOCC(=O)N1Cc2nnn(C)c2C(COCc2ccccn2)C1.O=C(O)C(F)(F)F (stereo unspecified) | 0.961
COCCN1C(=O)CC[C@@H]2[C@H]1CCN2C(=O)N(C)C | 4.27
CC(C)c1nn(C)c(N(C)C)c1CNCCC(=O)NC1CCCCC1 | 102.1
CCn1ncnc1C(C)NC(=O)C1CCN(C(C)C)CC1 (stereo unspecified) | -6.672
O=S(=O)(c1cccc(F)c1)N1C[C@@H]2CC[C@H](C1)N(Cc1ccccc1)C2 | 7.587
CC(C)CNC(=O)C1=NOC2(CCN(Cc3ccoc3)C2)C1 (stereo unspecified) | 98.99
Cc1ccc(NC2CCN(C(=O)C(C(C)C)n3cncn3)CC2)nn1 (stereo unspecified) | 114.7
CCn1ccnc1C1CCCN(C(=O)c2sc(C)nc2C)C1 (stereo unspecified) | -9.404
Cc1n[nH]c(C2CN(C(=O)c3cc(C4CC4)on3)CCO2)n1 (stereo unspecified) | 119.9
CN1CCN(Cc2cnc3n2CCN(C(=O)c2ccnnc2)C3)CC1 | -11.55
Cc1noc([C@@H]2C[C@H]3OCC[C@H]3N(S(=O)(=O)N(C)C)C2)n1 | 112.3
CC(=O)c1cccc(OC(C)C(=O)Nc2cnn(CCN(C)C)c2)c1 (stereo unspecified) | -1.957
Cc1nc(N2CCCC2)nc2c1CCN(C(=O)CC1CC1)CC2 | 43.96
Cn1c(C2CCCCN2C(=O)CN2CCCC2=O)nc2ccccc21 (stereo unspecified) | 3.336
CN(Cc1n[nH]c(=O)n1Cc1ccco1)S(C)(=O)=O | 13.53
CC(C)c1n[nH]c(C2CN(C(=O)c3cc(C4CC4)on3)CCO2)n1 (stereo unspecified) | 113.9
CN(Cc1ccc(F)cc1C#N)CC(F)(F)F | -4.053
Fc1cccc(-c2nnn3c2COCC(CNCc2nccs2)C3)c1.O=C(O)C(F)(F)F (stereo unspecified) | -16.94
Cc1ccc(CN2CC[C@H]3CO[C@H](CN4CCCC4)[C@H]3C2)o1.O=C(O)C(F)(F)F.O=C(O)C(F)(F)F | -21.11
Cc1cnc(-c2nc(O)c3c(n2)CN(C(=O)CC2CCCC2)CC3)cn1 | 148.5

Compound | Percent Effect [%]
COc1ccc(-c2nc(C3CCNCC3)cc3c2ncn3C)cc1.Cl.Cl | -43.66
O=C(c1ccc2c(c1)CCO2)N1CCN(c2ncccn2)CC1 | 13.67
CCc1c(C)sc(NC(=O)CN2CCOCC2)c1C(=O)OC | 123.3
CCCc1nnc(NCc2ccc(OC)c(C#N)c2)o1 | -5.74
Cc1nc(CNCC2CCCN2c2cccnn2)no1 (stereo unspecified) | 8.82
CCC(=O)Nc1ccc(C(C)NC(=O)COC)cc1 (stereo unspecified) | 92.17
CCc1[nH]c2c(CNC(=O)C3CNC(=O)C3)cc(C)cc2c1C (stereo unspecified) | -7.809
COc1cc2[nH]c(=O)c(CN3CCCC3C)cc2c(OC)c1OC (stereo unspecified) | -17.42
O=C(O)c1nnn(Cc2cccc(C(F)(F)F)c2)c1-c1cccnc1 | 14.53
COc1cccc(-c2n[nH]cc2C(=O)NC(C)c2nc(C(C)C)no2)c1 (stereo unspecified) | -2.83
CCCC(NC(=O)c1cc(C)ccc1C)c1nnn[nH]1 (stereo unspecified) | -4.44
Cn1cc(CN2CCO[C@@H]3CN(Cc4ccoc4)C[C@@H]3C2)cn1.O=C(O)C(F)(F)F.O=C(O)C(F)(F)F | 9.777
c1cn(Cc2nnc(C3CCN(C4CCNCC4)CC3)n2C2CC2)cn1 | -5.551
Cc1ccc(C(=O)N2CCCC(Nc3ccc(F)cc3)C2)cc1 (stereo unspecified) | -37.46
Cc1ccc(C)c(OC2CCN(C(=O)c3ccc(O)nc3)CC2)c1 | -12.69
CCOC(=O)N1CCC(N2Cc3ncccc3C2=O)CC1 | -7.226
O=C(NCCNc1ncccn1)C1CCN(c2ncccn2)CC1 | -3.346
CS(=O)(=O)N1CCC(C(=O)NCCNc2ncccn2)CC1 | -2.901
Cc1nc(CN2CCC(CNC(=O)C3(C)CCCC3)CC2)oc1C | -9.195
CN(C)c1ccccc1CN1CCCCC1CNS(C)(=O)=O (stereo unspecified) | -10.3
Cc1ccc(N2CCC3(CN(Cc4cccs4)CCC3(F)F)C2)nn1.O=C(O)C(F)(F)F (stereo unspecified) | 80.15
CCc1cnc(N2CC[C@H]3[C@@H]2CCC(=O)N3c2ccccc2)nc1.O=C(O)C(F)(F)F | 97.82
Cc1c(C(=O)NCC2CCN(Cc3c[nH]cn3)C2)[nH]c2ccccc12 (stereo unspecified) | 1.148

Compound | Percent Effect [%]
CCc1ncncc1C(=O)NCCN1CCC(C)CC1 | 6.983
CCc1nncn1CCNC(=O)Nc1ccc2c(c1)CCCO2 | -5.053
Cc1nnc(C2Cc3ccccc3CN2Cc2nc(C3CC3)no2)o1 (stereo unspecified) | -2.569
CC1(C(=O)N2CCOCC2)CN(CC2CCOCC2)CCO1 (stereo unspecified) | 129.5
c1ccc(CNC[C@H]2Cn3ccnc3CO2)cc1 | -10.94
CC[C@H]1CN(C(=O)c2cccnc2)CC[C@H]1CC(=O)NCCOC | -6.846
Cc1nnc(CCNC(=O)c2coc(CN3CCOCC3)c2)s1 | -3.668
COc1ccc(CNC(=O)N2CCc3sccc3C2)cc1O | 11.16
Cc1noc([C@H]2CC[C@@H]3[C@@H](CCN3c3ncccn3)O2)n1 | 101.9
O=C(c1ncn2c1CNS(=O)(=O)c1ccccc1-2)N1CC=CC1 | -15.18
CC1c2ncc(CN3CCN(C)CC3)n2CCN1Cc1cccnc1.O=C(O)C(F)(F)F.O=C(O)C(F)(F)F.O=C(O)C(F)(F)F.O=C(O)C(F)(F)F (stereo unspecified) | 3.329
Cn1ccnc1-c1noc(NCc2ccccc2)n1 | -0.05664
CC1(C(=O)N2CCOCC2)CN(Cc2ncc[nH]2)CCO1 (stereo unspecified) | 90.74
CCc1nnc2n1CCN(Cc1csc(-c3ccccc3F)n1)C2 | -7.505
CN(C)C1CC2(CCN(C(=O)C3(C#N)CC3)CC2)c2ccccc21.O=C(O)C(F)(F)F (stereo unspecified) | 5.959
Clc1cnccc1N1CCCOCC1 | 1.077
CCn1c(CN(C)C)nnc1C1CCN(Cc2ccccc2)CC1 | 3.823
CN(C)Cc1cc(=O)n2c(n1)CN(Cc1ccco1)CCC2 | 2.843
CCCN1CCC(N2CCN(c3cc(C)nc(C)c3)CC2)CC1 | -11.77
CC(=O)N1CC2(CCN(C(=O)c3cccc4[nH]ccc34)CC2)C1 | -2.889
Cc1ccc2cccc(Oc3nc(C)c(C(=O)O)s3)c2n1 | 111
Nc1cnc(-c2cccc3ccnn23)cn1 | -6.103
O=C1CC2(CCCCN2C(=O)c2ccoc2)CN1Cc1ccccc1 (stereo unspecified) | -18.39

Compound | Percent Effect [%]
CCCOC(=O)N1CCCC(c2nnc(CN3CCOCC3)n2C)C1 (stereo unspecified) | -3.793
CNS(=O)(=O)Cc1ccc(CNC(=O)c2ccc(C)[nH]c2=O)cc1 | 6.775
O=C(NC1CC1)N1CCOCC2(C1)CN(c1ccccc1)C(=O)CO2 (stereo unspecified) | 106.4
CCOCC1CN(CCOc2ccc(Cl)cc2)Cc2c1cnn2C.O=C(O)C(F)(F)F.O=C(O)C(F)(F)F (stereo unspecified) | -5.642
CCn1ccnc1CN1CCN(C(C)C(=O)N2CCCC2)CC1 (stereo unspecified) | 111.2
CC(C)c1cc(C(=O)N(Cc2ccncc2)CC2CCCO2)no1 (stereo unspecified) | 4.129
CCOCCCNC(=O)Cc1cccc(F)c1 | 2.614
c1ccc(-c2noc(CN3CCc4c(ncn4C4CC4)C3)n2)nc1 | -14.25
COc1cccc(CSCC(=O)NCc2cccnc2)c1 | 3.69
COCCN1CCC(c2cncc(N(C)C)n2)CC1 | 88.64
COCCNC(=O)c1cccnc1Sc1cc(OC)ccc1OC | 161.9
CNCC(=O)N1CCCC1c1nc(C(C)C)no1 (stereo unspecified) | 10.93
c1ccc(CN2CCC(CCNc3ncnc4c3CCNCC4)C2)cc1 (stereo unspecified) | 82.99
COc1ccc(C(=O)N2C[C@@H](CN3CCOCC3)[C@@H](CO)C2)c(C)c1 | -1.833
CC(NC(=O)COCC(F)(F)F)c1nnc2n1CCCCC2 (stereo unspecified) | 88.58
O=C(CNC(Cn1cccn1)c1ccccc1)Nc1cnccn1 (stereo unspecified) | 104.7
Cc1nccc(CNC(=O)NCC(C)Oc2ccccc2F)n1 (stereo unspecified) | -7.985
CCOCC1CN(Cc2ccoc2)Cc2ncn(CC3CC3)c21 (stereo unspecified) | -9.148
CC(C)c1noc(CN2CCN(C(=O)c3ccccc3F)CC2)n1 | 4.935
